# Screening data (PubChem)
# Sampled rows, rich in hits. Any-hit rate of the full collection: about 3.4%.
# ADAM10 inh: human ADAM10 inhibitors, primary screen, biochemical, QFRET, HTS; Disintegrin and metalloproteinase domain-containing protein 10 (Homo sapiens), O14672; recombinant ADAM10, EDANS/DABCYL FRET peptide cleavage, 3 h; 370,000 compounds, 0.62% hits; inhibition, % at 7 µM;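 active means inhibition above a per-campaign cutoff equal to the mean of compounds falling between control-based bounds plus 3 SD, cut at about 20% in these data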;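 further: 0% = DMSO wells while the 100% control is not disclosed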
# PLCb3 inh: human PLC-beta3 inhibitors, primary screen, biochemical, fluorescence | Purified PLC-beta3, fluorogenic substrate | inhibition, % at 12.2 µM | 370,000 compounds, 0.18% hits; in the data active means inhibition above about 11%;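 further: 0% = median of compound wells on plate and 100% = full blocker control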
# ADAM17 inh: ADAM17 inhibitors, primary screen, biochemical, QFRET; AID 720648, 2013; recombinant ADAM17, EDANS/DABCYL FRET peptide cleavage; 370,000 compounds, 0.83% hits; inhibition, % at 6.95 µM; Disintegrin and metalloproteinase domain-containing protein 17 (Homo sapiens), P78536;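 active means inhibition above the mean of compounds lying between control limits plus 3 SD, set per campaign, cut at about 8.5% in these data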;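 further: 0% = DMSO-only wells as the low control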
# PLC-gamma1 inh: PLC-gamma1 enzyme inhibitors, primary screen, biochemical, fluorescence, purified enzyme; fluorogenic substrate; 370,000 compounds, 0.84% hits; AID 720700, 2013; 1-phosphatidylinositol 4,5-bisphosphate phosphodiesterase gamma-1 (Homo sapiens), P19174; inhibition, % at 12.2 µM; in the data active means inhibition above about 9.5%
# KLK7 zymogen act: proKLK7 zymogen activators, primary screen, biochemical, fluorescence intensity. Kallikrein-7 (Homo sapiens), P49862. purified proKLK7, EDANS-DABCYL substrate fluorescence; 100% is mature enzyme control, 0% vehicle. activation, % at 7 µM. 370,000 compounds, 0.9% hits. AID 652039, 2013;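 active means activation above the mean of all tested compounds plus 3 SD, computed per campaign excluding outliers beyond control limits, cut at about 13% in these data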
# Target sequence (P49862 whole entry, looked up): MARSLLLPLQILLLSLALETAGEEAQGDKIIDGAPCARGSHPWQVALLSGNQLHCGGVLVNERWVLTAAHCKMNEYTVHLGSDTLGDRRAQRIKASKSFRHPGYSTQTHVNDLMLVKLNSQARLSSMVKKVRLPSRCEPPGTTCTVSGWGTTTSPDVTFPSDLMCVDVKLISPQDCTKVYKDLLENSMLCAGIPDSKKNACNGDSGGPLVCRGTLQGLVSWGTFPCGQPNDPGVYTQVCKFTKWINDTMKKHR
# sPLA2-III inh: human group III sPLA2 inhibitors, primary screen, biochemical, QFRET, BODIPY PC-A2 liposome substrate. Group 3 secretory phospholipase A2 (Homo sapiens), Q9NZ20. QFRET BODIPY PC-A2 liposome hydrolysis, fluorescence. inhibition, % at 12.2 µM. 370,000 compounds, 0.56% hits. AID 743126, 2013;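 active means inhibition above mean plus 3 SD of compounds lying within the high and low control bounds, cut at about 19% in these data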;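 further: 0% = median of test compound wells and 100% = no enzyme DMSO wells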
# ADAM10 counter: ADAM10 inhibitors, counter-screen for ADAM17 exosite inhibitor project, biochemical, FRET, human ADAM10; shares compounds with ADAM17 inh; recombinant ADAM10, EDANS/DABCYL FRET peptide cleavage, 3 h; inhibition, % at 6.95 µM; 2,900 compounds, 47% hits; AID 743256, 2014;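 active means mean inhibition over the triplicate runs exceeds the activity threshold set in the earlier primary screen, cut at about 20% in these data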;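 further: 0% = DMSO wells and 100% = marimastat wells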
# ADAM17 confirm: ADAM17 inhibitors, hit retest, confirmation, biochemical, QFRET peptide cleavage; inhibition, % at 6.95 µM; recombinant ADAM17, EDANS/DABCYL QFRET peptide cleavage; shares compounds with ADAM17 inh; 2,900 compounds, 65% hits;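 active means mean inhibition across replicates above the hit cutoff set in the primary screen, cut at about 8.5% in these data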;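 further: 0% = DMSO wells and 100% = marimastat wells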
# * = called active by the depositor; i = inactive; . = no result shown.
SMILES,ADAM10 inh,PLCb3 inh,ADAM17 inh,PLC-gamma1 inh,KLK7 zymogen act,sPLA2-III inh,ADAM10 counter,ADAM17 confirm
COCCN1C(=O)/C(=C2/C(=O)N(CC(=O)Nc3ccccc3Cl)c3ccccc32)SC1=S,-1,-2,-6,2,1,5,.,.
Clc1ccc(-n2c(SCc3cccc4ccccc34)nnc2-c2ccccn2)cc1,10,-5,11*,-1,0,-7,27*,14*
CC1CCC(NC(=O)c2cnccn2)CC1 (stereo unspecified),3,5,12*,3,0,-5,3,2
O=C(NCCCN1CCOCC1)c1ccc2c(c1)N(Cc1ccc(F)cc1)CCS2,i,i,i,i,-12,3,.,.
C[C@H](CO)N1C[C@H](C)[C@@H](CN(C)C(=O)Nc2ccc3c(c2)OCO3)Oc2ccc(NC(=O)Nc3ccc(C(F)(F)F)cc3)cc2C1=O,19,-3,11*,-3,0,-13,21*,15*
C=CC[C@@H](CC(=O)N(CCO)Cc1ccccc1)C(=O)N[C@@H](COC(=O)[C@@H](CC=C)Cc1ccc(F)cc1)Cc1c[nH]c2ccccc12,18,0,8,1,0,-83,.,.
Cc1cc(C)cc(NC(=O)N2CCN(S(C)(=O)=O)CC2)c1,-4,4,1,-4,-1,1,.,.
COc1ccc(C(=O)C2(C(=O)NCc3ccccc3)CC(c3ccccc3C(F)(F)F)=NO2)cc1 (stereo unspecified),12,0,9.1*,-3,1,-8,22*,15*
CCOc1ccc(-c2cc(C(=O)N/N=C/c3cccnc3)c3ccccc3n2)cc1,-214,i,-91,i,-13,-5,.,.
Cn1c(=O)c2cc(NC(=O)NCc3ccc(F)cc3)ccc2n1C/C=C/c1ccccc1,-435,-124,-112,-90,-6,-6,.,.
CC(Sc1nc2ccccc2s1)C(=O)N(C)Cc1ccccc1 (stereo unspecified),-2,-5,8.8*,7,-1,-4,5,4
COc1cc(C(=O)N[C@H](C(=O)OCC(=O)NC2CCCCCC2)C(C)C)cc(OC)c1OC,0,-6,2,0,0,0,.,.
COc1cccc(CNC(=O)[C@H]2CCCN2C(=O)[C@H]2CCCN2C(=O)c2ccc(Cl)cc2)c1,0,1,0,3,-1,-1,.,.
CCOc1ccc(N2C(=O)CC(NC3CCN(C(=O)c4cccs4)CC3)C2=O)cc1 (stereo unspecified),-19,-12,-7,3,0,-3,.,.
COc1ccc(N2C(=O)c3[nH]nc(-c4ccccc4)c3C2c2ccc(F)cc2)cc1 (stereo unspecified),1,-1,0,3,0,-3,.,.
COc1ccc(C2=NS(=O)(=O)N(C)C(C(=O)Nc3ccc(C)cc3)=C2)cc1,19,-4,8.9*,0,0,-9,19,14*
Cc1c2c(nc3ccccc13)CCC(C)C2 (stereo unspecified),-3,0,1,1,-1,1,.,.
CCCC(CCC)=NNc1ccc(S(=O)(=O)Nc2ccccc2OC)cc1[N+](=O)[O-],6,5,3,2,0,1,.,.
Cc1c(Cl)cccc1NC(=S)/C(=C(\[O-])c1ccc(Cl)s1)[n+]1ccccc1,9,-2,9.6*,-7,0,1,4,2
COc1ccc(NC(=O)CN(C)C(=O)/C=C/c2cn(-c3ccccc3)nc2-c2ccc(C)cc2)cc1,5,-5,13*,-3,-1,-24,2,10*
C=C(C)c1cccc(C(C)(C)NC(=O)N2CCCC2)c1,-3,5,9.1*,6,0,18,1,1
CCOC(=O)[C@H]1[C@H]2COc3ccc(Br)cc3[C@@H]2N2C(=O)c3ccc(C)cc3NC(=O)[C@@]12C,17,5,-1,1,0,5,.,.
COCCCNC(=O)Cn1cnc2c(OCc3ccccc3)ncnc21,-2,1,3,0,0,1,.,.
Cc1cc(C)c(S(=O)(=O)N2CCCOC2CNC(=O)C(=O)NCCc2c[nH]c3ccccc23)c(C)c1 (stereo unspecified),16,3,8.6*,0,-1,-112,20*,12*
COc1ccc(NC(=O)N(C)C[C@H]2OCCCC[C@H](C)Oc3ccc(NC(=O)Nc4cccc5ccccc45)cc3C(=O)N([C@@H](C)CO)C[C@H]2C)cc1,-104,-72,-27,-51,-8,-20,.,.
SMILES,ADAM10 inh,PLCb3 inh,ADAM17 inh,PLC-gamma1 inh,KLK7 zymogen act,sPLA2-III inh,ADAM10 counter,ADAM17 confirm
COc1ccc(C(=O)c2c[nH]c3ccccc23)cc1,13,0,11*,2,1,-7,-2,1
Cc1ccc(S(=O)(=O)NCCC(c2ccc(F)cc2)c2ccco2)cc1 (stereo unspecified),15,1,9.7*,-2,0,-38,21*,12*
COC(=O)[C@]12C[C@H](CC(=O)N3CCSCC3)C(=O)N(Cc3ccc(Cl)cc3Cl)C1=C[C@H](C1CCCC1)O[C@@H]2C,8,6,1,2,0,-6,.,.
c1cncc(-c2nc3ccccc3s2)c1,-5,-5,-3,1,1,6,.,.
Clc1ccc(N2COC3c4cccc5cccc(c45)C32)cc1 (stereo unspecified),7,1,9.2*,1,0,1,-2,4
COC(=O)[C@@H]1C[C@@]2(O)[C@H](O)[C@H](O)[C@H](O)C[C@H]2N1Cc1ccc(C(F)(F)F)cc1,1,8,10*,4,0,13,7,6
CCc1ccc(C(=O)NCc2cnn(C)c2)s1,-7,3,1,0,0,-1,.,.
Cc1cc(Cl)ccc1OCCCC(=O)N1CCN(S(=O)(=O)c2ccccc2)CC1,13,2,9.9*,7,1,-15,30*,16*
O=C(Nc1ccc(Cl)cc1)N1CCCN(Cc2ccc(F)cc2)C1,7,11,10*,5,0,-20,13,11*
